# Measured values reported in PubChem BioAssay AID2113 (National Center for Advancing Translational Sciences (NCATS), 2009).
# “And” between values parts separate entries of the source, which are not always exact repeats. Equal values may be shown once. Results filed as inconclusive are left out. Values without a mark were called inactive. The source made the active and inactive calls. Calls come from the whole dose curve; as a rule, active = well fitted curve in either direction with a large enough effect; inconclusive = small, poorly fitted or top-dose-only effect; inactive = no such curve, though single readings can be large or run the other way.
# Target: Lysosomal alpha-glucosidase (Homo sapiens) (UniProt P10253)
# Test: Confirmation of Inhibitors and Activators of Human alpha-Glucosidase From Spleen Homogenate;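 for Potency: fluorescence of 4-methylumbelliferone released from a fluorogenic glucopyranoside substrate at pH 5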; for activity change, both directions: 0% is about no effect
# Settings: alpha-glucosidase enzyme activity; series mostly up to 60.5 µM; activity change, both directions: at the top concentration
# Procedure, shortened: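 Fluorogenic assay using human spleen homogenate (1 ug) as enzyme source with 1 mM 4-methylumbelliferyl-alpha-D-glucopyranoside, pH 5.0 citrate buffer, 40 min at 37 C. 4-MU read (Ex 365/Em 440) after NaOH/glycine stop; AC50 from Hill fits.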
# Potency is the fitted concentration of half-maximal effect.
SMILES,"activity change, both directions",Potency
O=c1oc2ccc(Br)cc2cc1-c1nc2c(s1)CCc1ccccc1-2,-7.86%,
C(=C/c1nccc2c1[nH]c1ccccc12)/c1ccc2c(c1)OCO2,22.5%,
CC(=O)c1ccc(N2CCN(S(=O)(=O)c3cc4c(cc3Cl)NC(=O)C4)CC2)cc1,,1.83 µM [inhibitor] (active) and 5.17 µM [inhibitor] (active)
O=C1CC(c2ccccc2)Cc2nc(NCc3ccco3)ncc21 (stereo unspecified),-2.02%,
Nc1ccccc1S(=O)(=O)N1CCOCC1,3.59%,
NC(=S)NN=C1c2cc(S(=O)(=O)N3CCOCC3)ccc2-c2ccc(S(=O)(=O)N3CCOCC3)cc21,-40.4%,
O=S(=O)(c1ccc(Cl)cc1)N1CCN(c2nc(Nc3cc(Cl)ccc3O)nc3ccccc23)CC1,-2.43% [at 31.5 µM],
CC(=O)c1ccc(S(=O)(=O)N2CCOCC2)cc1,-1.31%,
CC1(C)CC(=O)c2cc(C(=O)NC3CCSC3=O)c(=O)n(-c3ccccc3)c2C1 (stereo unspecified),0.378% [at 31.5 µM],
CC(=O)c1ccc(N2CCN(S(=O)(=O)c3ccc4[nH]c(=O)[nH]c4c3)CC2)cc1,0.795%,
CC1(C)CC(=O)c2cc(C(=O)NCc3ccco3)c(=O)n(-c3ccc(Cl)cc3)c2C1,-1.85% [at 31.5 µM],
Nc1ccccc1N=Cc1ccc(-c2cccc(Cl)c2)o1,17.3%,
O=C(O)Cn1nnnc1SCC(=O)Nc1ccc(OC(F)(F)F)cc1,0.139% [at 31.5 µM],
Cc1cc(C)nc(SCc2cc(=O)c(OC(=O)c3ccco3)co2)n1,-1.64% [at 31.5 µM],
O=C(NN=C1c2ccccc2-c2ccccc21)c1cccc(S(=O)(=O)N2CCOCC2)c1,-2.68%,
CCCN1CNc2c(c(=O)[nH]c(=S)n2CCc2ccccc2Cl)C1,,15.8 µM (active)
